# Test results published in PubChem BioAssay (NCATS).
# Inconclusive results are not listed. A number with no mark means an inactive call. Active and inactive are the calls of the source. The call rests on the fitted dose curve; in most records, active means well fitted inhibition curve with a large enough effect; inconclusive means small, poorly fitted or top-dose-only effect, or effect the other way; inactive means flat fitted curve, though single readings scatter.
# Assay: Quantitative high throughput screen for delayed death inhibitors of the malarial parasite plastid, 48 hour incubation (AID 488752); further: nearly all actives have a fitted effect of over 65% in size
# Settings: Plasmodium falciparum growth; series mostly up to 28.7 µM; activity change, negative = inhibition: at the top concentration
# From the text: NIH Molecular Libraries Probe Production Network [MLPCN]
# NIH Chemical Genomics Center [NCGC]
# Assay Provider: David Fidock and Eric Ekland, Columbia University
# The goal of this screen is to discover new antimalarial compounds that act by inhibiting the development of the apicoplast in the malarial parasite Plasmodium falciparum. The biochemical processes that make this organelle essential for erythrocytic stage parasites are not well understood. However, antibiotics, such as azithromycin and tetracycline, which target the apicoplast translational machinery, have a potent antimalarial effect.
# We have developed a cell-based assay that measures parasite growth based on the expression of an integrated copy of a firefly luciferase reporter. To detect small molecules that cause this 'delayed death' phenotype, erythrocytes infected with the luciferase-expressing parasites were incubated with compounds for either one or two generations, corresponding to 48 and 96 hours, respectively. Compounds that inhibit parasite growth in the second generation, but not the first, should be enriched in antimalarials that target the apicoplast. Growth inhibition is detected by a decrease in luciferase activity
# Four microliters of culture medium (RPMI 1640 with 0.5% w/v Albumax (GIBCO), 24 mM sodium bicarbonate and 10 ug/mL gentamycin) were dispensed by a Multi-drop Combi into white solid 1536-well plates (Grenier) and 23 nL compound was added by a pin tool. Four microliters of infected erythrocytes (2% hematocrit, 0.1% parasitemia final concentration) in culture medium were dispensed and the plates incubated for 48 hours at 37 C in 5% CO2. Two microliters of luciferase detection reagent was added and luminescence was detected by a ViewLux (PerkinElmer) reader
# On the % scale 0 is the no-effect control and ±100 the full control effect; potency means the concentration at half of the fitted maximal effect.
SMILES,"activity change, negative = inhibition [%]",Potency
CC(C)(C)NCC(O)COc1nsnc1N1CCOCC1 (stereo not given),0.692,–
Cc1ccc(O)c(N=Nc2ccccc2)n1,9.23,–
CN1CCC[C@H]1c1cccnc1,2.04,–
O=C(O)c1cc([N+](=O)[O-])ccc1NCCCc1ccccc1,2.22,–
COc1cccc(OC)c1OCCNCC1COc2ccccc2O1 (stereo not given),-7.81,–
CC(=O)SCC[N+](C)(C)C,0.165,–
COc1cc(C(O)CO)ccc1OS(=O)(=O)O (stereo not given),6,–
COC(=O)c1c(C)[nH]c(C)c1C(=O)c1ccccc1Cc1ccccc1,–,9280 nM (active)
C[N+](C)(CCCCCC[N+](C)(C)CCCN1C(=O)c2cccc3cccc(c23)C1=O)CCCN1C(=O)c2cccc3cccc(c23)C1=O,–,294 nM (active)
CN(C)c1nc2c(Br)c(Br)c(Br)c(Br)c2[nH]1,16.3,–
Fc1ccc(C(OCCCc2cnc[nH]2)c2ccc(F)cc2)cc1,–,6570 nM (active)
CCCCCCCCCCCCCCCCCC(=O)NCC(COP(=O)([O-])OCC[N+](C)(C)C)OCC (stereo not given),-11.4,–
Oc1ccc(C2CNCc3sccc32)cc1O (stereo not given),-105,–
CCCCCC(O)c1cccc(OCc2ccc3ccccc3n2)c1 (stereo not given),-29.6,–
O=C(O)[C@@H]1C[C@H](C(=O)O)N1,-13.2,–
Cn1cc(C2=C(c3ccc(Cl)cc3Cl)C(=O)NC2=O)c2ccccc21,-24.9,–
O=C(Nc1cccc(C(=O)Nc2ccc(S(=O)(=O)O)c3cc(S(=O)(=O)O)cc(S(=O)(=O)O)c23)c1)Nc1cccc(C(=O)Nc2ccc(S(=O)(=O)O)c3cc(S(=O)(=O)O)cc(S(=O)(=O)O)c23)c1,8.52,–
CN1C2CCC1CC(OC(=O)C(O)c1ccccc1)C2 (stereo not given),-6.76,–
OCC1O[C@H](O)C(Cl)C(O)C1O (stereo not given in full),-13,–
O=C1O/C(=C/Br)CCC1c1cccc2ccccc12 (stereo not given),-11.1,–

SMILES,"activity change, negative = inhibition [%]",Potency
CCCCCCCC/C=C\CCCCCCCC(=O)NCCO,–,2620 nM (active)
N#C/C(=C\c1ccc(O)c(O)c1)C(=O)c1ccc(O)c(O)c1,-37.7,–
C=CC(N)CCC(=O)O (stereo not given),13,–
N=C(N)SCCc1ccc(CCSC(=N)N)cc1,9.13,–
CC1(C)CCC=[N+]1[O-],7.02,–
NCCCCCCCCCCN,11.7,–
CCCCCCCCCCCCCCCC(=O)NCC(COP(=O)([O-])OCC[N+](C)(C)C)OCC (stereo not given),21.8,–
CC12C(=O)OC(=O)C1(C)C1CCC2O1 (stereo not given),–,4150 nM (active)
O=C(O)CCCC[C@@H]1CCSS1,-0.253,–
O=c1[nH]c2ccccc2n1CCCN1CCN(C(c2ccccc2)c2ccccc2)CC1,-16.6,–
c1cnc2c(c1)ccc1cccnc12,–,2940 nM (active)
O=c1[nH]c2cc(Cl)c(Cl)cc2[nH]c1=O,21.8,–
N[C@@H](CC(=O)O)C(=O)O,-15.8,–
CN[C@H](CC(C)C)C(=O)N[C@H]1C(=O)N[C@@H](CC(N)=O)C(=O)N[C@H]2C(=O)N[C@H]3C(=O)N[C@H](C(=O)N[C@H](C(=O)O)c4cc(O)cc(O)c4-c4cc3ccc4O)[C@H](O)c3ccc(c(Cl)c3)Oc3cc2cc(c3O[C@@H]2O[C@H](CO)[C@@H](O)[C@H](O)[C@H]2O[C@H]2C[C@](C)(N)[C@H](O)[C@H](C)O2)Oc2ccc(cc2Cl)[C@H]1O,5.37,–
O=Nc1ccc2oc(=O)ccc2c1,5.49,–
CC[C@@H](C)[C@H]1O[C@]2(CC[C@@H]1C)C[C@@H]1C[C@@H](C/C=C(\C)[C@@H](O[C@H]3C[C@H](OC)[C@@H](O[C@H]4C[C@H](OC)[C@@H](O)[C@H](C)O4)[C@H](C)O3)[C@@H](C)/C=C/C=C3\CO[C@@H]4[C@H](O)C(C)=C[C@@H](C(=O)O1)[C@]34O)O2,–,1650 nM (active)
N.N.O=C(O)C1(C(=O)O)CCC1.[Pt],7.33,–
C#CCN1C(C)=C(C(=O)OC)C(c2cccc([N+](=O)[O-])c2)C(C(=O)OCC)=C1C (stereo not given),–,11700 nM (active)
O=C(O)CNC(=O)C(CS)Cc1ccccc1 (stereo not given),-2.47,–
COc1ccccc1CNCCCCCCNCCCCCCCCNCCCCCCNCc1ccccc1OC,–,2940 nM (active)
